Bioassay records from PubChem.
Nrf2 ARE act = activates Nrf2 signaling | AREc32 ARE-luciferase reporter (MCF7-derived line), luminescence, 24 h | Potency, µM (series often up to 46.1 µM), for the others: top-dose activation, hits mostly activators | 410,000 tested, 0.31% active; also: potency is read from the fitted curve at half-maximal effect; % of control where 0% means no effect; nearly all actives have a fitted effect of over 65% in size
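Luminescent ARE reporter assay in AREc32_Fluc cells: overnight plating at 37 deg C, 24 hr compound incubation, Steady-Glo added, 30 min RT before reading.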
12-LOX inh = ALOX12 (human) lipoxygenase inhibition. purified 12hLO, xylenol orange hydroperoxide absorbance. 580,000 tested, 1.1% active. P18054. Potency, µM (series often up to 108 µM), inactives show at the top dose activity change, negative = inhibition, most hits filed as inhibitors; also: potency is read from the fitted curve at half-maximal effect; % is scaled to controls: 0 for no effect and ±100 for the full control effect
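Purified human 12hLO at 150 nM in 25 mM Hepes, 0.01% Triton X-100, pH 7.0, preincubated 15 min at room temperature with compound. Reaction started with 40 uM arachidonic acid, 30 min at room temperature. Hydroperoxide measured by Fe-xylenol orange, 573/405 nm absorbance ratio.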
Nrf2 block = Nrf2 pathway inhibition; A549 ARE-Fluc reporter, luciferase luminescence, 18-24 h; Potency, µM (doses to about 46 µM), for inactives: at the top dose activity change, negative = inhibition, most hits filed as inhibitors; 360,000 tested, 2.1% active; AID 504444; also: potency is read from the fitted curve at half-maximal effect; % is scaled to controls: 0 for no effect and ±100 for the full control effect; nearly all actives have a fitted effect of over 60% in size
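A549 ARE_Fluc cells, 5000/well, 5% FBS OPTI-MEM; compounds in dose-response, 18-24 h at 37 °C/5% CO2; CellTiter-Fluor viability read (Ex 405/Em 525), then BugLite luciferase luminescence = Nrf2 activity.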
LDHA block = inhibitors of human lactate dehydrogenase A. P00338. purified LDHA, NADH/diaphorase-resazurin fluorescence; hits give low values. activity change, % (values are at about 110 or 230 µM). 480,000 tested, 0.15% active. AID 1347041; in the data active = activity change below about -30%; inconclusive = mostly about -25% to -30%;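 also: plate controls were DMSO wells for no effect and wells without enzyme for full effect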
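Human LDH5 (2 nM) was incubated with 0.06 mM NADH and 0.2 mM pyruvate for 5 min at room temperature in Tris pH 7.4. Remaining NADH was coupled through diaphorase/resazurin, and resorufin fluorescence was read at 0 and 20 min.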
ERG-DNA inh = inhibitors of human ERG Ets domain-DNA interaction; 370,000 tested, 0.028% active; AID 624246; Potency, µM (doses to about 76.9 µM), for inactives: at the highest dose FP activity, negative = inhibition, hits mostly inhibitors; fluorescence polarization, His-ERG Ets domain / labelled DNA; active = well fitted inhibition curve with a large enough effect in the polarisation, with a control signal flat; inconclusive = small, poorly fitted or top-dose-only effect, or effect the other way, or a change in a side signal; inactive = no such curve, though single readings can be large or run the other way; the % refers to the polarisation;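 also: polarization taken with two DNA probes labelled with fluorescein and Texas red; potency is read from the fitted curve at half-maximal effect; % of control where 0% means no effect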
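His-tagged ERG Ets domain (1 uM in the protein solution; 300mM KCl, 50mM Tris-HCl, 1mM EDTA, 1mM DTT, pH 7.5) received compound, then a probe mix of 5 nM fluorescein-DNA and 100nM Texas-615-DNA. Fluorescence polarization was read for both dyes.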
A549 tox-1 = kills or reduces viability of A549 cells in Nrf2 counter-screen; Potency, µM (top dose mostly 46 µM), without a hit: at the highest dose activity change, negative = cytotoxicity, most hits filed as inhibitors; 390,000 tested, 0.16% active; A549 ARE-Fluc cells, CellTiter-Fluor viability, 18-24 h; also: potency is read from the fitted curve at half-maximal effect; % is scaled to controls: 0 for no effect and ±100 for the full control effect
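Cytotoxicity counterscreen: CellTiter-Fluor fluorescence was measured in A549 ARE_Fluc cells after 18-24 h of compound exposure in a concentration series. The subsequent BugLite luminescent read reports ARE-luciferase activity.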
FLuc counter 3 = firefly luciferase inhibition, Nrf2 hit validation; shares compounds with Nrf2 block; purified firefly luciferase, luminescence inhibition; Potency, µM (series often up to 57.5 µM), for inactives: at the highest dose activity change, negative = inhibition, most hits filed as inhibitors; 1,400 tested, 4% active; AID 720522; also: potency is read from the fitted curve at half-maximal effect; % is scaled to controls: 0 for no effect and ±100 for the full control effect; nearly all actives have a fitted effect of over 65% in size
Target sequence (P08659 whole entry, looked up): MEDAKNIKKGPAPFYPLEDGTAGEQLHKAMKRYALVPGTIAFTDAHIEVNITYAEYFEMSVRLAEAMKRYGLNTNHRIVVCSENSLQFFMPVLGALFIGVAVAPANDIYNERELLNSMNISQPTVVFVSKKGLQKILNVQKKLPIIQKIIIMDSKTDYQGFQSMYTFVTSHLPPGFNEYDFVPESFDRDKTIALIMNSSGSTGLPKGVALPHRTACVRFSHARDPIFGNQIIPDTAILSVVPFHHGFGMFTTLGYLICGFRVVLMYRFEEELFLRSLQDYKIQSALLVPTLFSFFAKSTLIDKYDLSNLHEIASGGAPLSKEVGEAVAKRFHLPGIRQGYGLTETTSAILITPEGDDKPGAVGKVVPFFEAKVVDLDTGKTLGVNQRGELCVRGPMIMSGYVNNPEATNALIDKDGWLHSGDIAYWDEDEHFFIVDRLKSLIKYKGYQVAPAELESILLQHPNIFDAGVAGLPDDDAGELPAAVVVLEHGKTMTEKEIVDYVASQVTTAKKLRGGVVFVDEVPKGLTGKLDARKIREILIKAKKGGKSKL
A549 tox-2 = toxic to A549 ARE-Fluc cells in Nrf2 counterscreen; A549 ARE-Fluc cells, cytotoxicity counterscreen; shares compounds with Nrf2 block; Potency, µM (titrated, usually from 46.1 µM), inactives show top-dose activity change, negative = cytotoxicity, usual class: inhibitors; AID 720523; 1,400 tested, 2% active;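 also: potency is read from the fitted curve at half-maximal effect; cells exposed to compounds for 18 to 24 hours; % is scaled to controls: 0 for no effect and ±100 for the full control effect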
ARE-Fluc inh = Nrf2 inhibition confirmed, A549 ARE-luciferase. shares compounds with Nrf2 block. A549 ARE-firefly luciferase reporter, luminescence. Potency, µM (series often up to 46.1 µM), for inactives: top-dose activity change, negative = inhibition, actives largely listed as inhibitors. 1,400 tested, 74% active. AID 720524; also: potency is read from the fitted curve at half-maximal effect; % is scaled to controls: 0 for no effect and ±100 for the full control effect; nearly all actives have a fitted effect of over 65% in size
Numbers without * were called inactive. Most compounds without a hit are left out; they make up all but 2.7% or so of the library. Unless noted, calls follow the shape of the dose curve; as a rule, active = well fitted curve in the direction sought with a large enough effect; inconclusive = small, poorly fitted or top-dose-only effect, or another doubt; inactive = no such curve, though single readings can be large; an effect the other way counts as inactive or inconclusive.

COc1ccc(-n2cc(-c3ccc(C)cc3)[n+]3c2SCC3)cc1 was read as Nrf2 ARE act 2%, 12-LOX inh 2%, Nrf2 block 9.2µM*, LDHA block 1, ERG-DNA inh 0%, A549 tox-1 inconclusive, FLuc counter 3 2%, A549 tox-2 -7% and ARE-Fluc inh 5.2µM*.
For Cc1ccsc1/C=C1\Oc2cc(OS(C)(=O)=O)ccc2C1=O the results were 12-LOX inh inconclusive and LDHA block 3.
`Cn1c(=O)c2c(-c3ccccc3)n3c(c2n(C)c1=O)C(c1coc2ccccc2c1=O)OCC3(C)C` (configuration not stated) gave 12-LOX inh inconclusive and LDHA block 5.
COc1ccc(CCN(C)C(=O)Cc2ccc(-c3ccccc3)cc2)cc1OC was read as Nrf2 ARE act 3%, 12-LOX inh -13%, Nrf2 block 5.8µM*, LDHA block -10, ERG-DNA inh -6%, A549 tox-1 -1%, FLuc counter 3 0%, A549 tox-2 -2% and ARE-Fluc inh 18µM*.
Screening Cc1ccc(-c2cc[n+](Cc3ccccc3)cc2)cc1 returned Nrf2 ARE act -1%, 12-LOX inh -14%, Nrf2 block 7.3µM*, LDHA block -3, ERG-DNA inh 10%, A549 tox-1 -8%, FLuc counter 3 1%, A549 tox-2 -2% and ARE-Fluc inh 9.2µM*.
For Cc1cc(C(=O)OCC(=O)N2CC(=O)Nc3ccccc32)c(C)n1-c1ccc(F)cc1 the results were Nrf2 ARE act 6%, 12-LOX inh -8%, Nrf2 block 9.2µM*, LDHA block 7, ERG-DNA inh 9%, A549 tox-1 inconclusive, FLuc counter 3 -16%, A549 tox-2 1% and ARE-Fluc inh 16µM*.
`Cc1nc2ccccn2c1C(=O)NC1CCCc2ccccc21` (configuration not stated) gave Nrf2 ARE act 2%, 12-LOX inh -12%, Nrf2 block 1.6µM*, LDHA block -13, ERG-DNA inh -4%, A549 tox-1 3%, FLuc counter 3 0%, A549 tox-2 -7% and ARE-Fluc inh 4.6µM*.
`O=C(CN1C(=O)c2ccccc2S1(=O)=O)c1cccc(Br)c1` gave Nrf2 ARE act 1%, 12-LOX inh -3%, Nrf2 block -40%, LDHA block -7, ERG-DNA inh 3% and A549 tox-1 -1%.
`O=S(=O)(Nc1ccc(Cc2ccncc2)cc1)c1ccc(Cl)cc1` gave Nrf2 ARE act 1%, 12-LOX inh inconclusive, Nrf2 block 9.2µM*, LDHA block -8, ERG-DNA inh -4%, A549 tox-1 -16%, FLuc counter 3 0%, A549 tox-2 -1% and ARE-Fluc inh 16µM*.
